SMILES strings stand for the structures. About 5,800 (36%) of roughly 16,000 compounds were called active. Not shown: some 23% with an inconclusive outcome. Some of the results follow. Unmarked numbers belong to inactive results. Calls come from the whole dose curve; as a rule, active = well fitted curve in the direction sought with a large enough effect; inconclusive = small, poorly fitted or top-dose-only effect, or effect the other way; inactive = no such curve, though single readings can be large or run the other way.
% is set by controls: 0 for no effect and ±100 for the full control effect.

The target of this experiment is Cytochrome P450 2C19 (Homo sapiens) (UniProt P33261). In words: Cytochrome panel assay with activity outcomes. To be noted: recombinant CYP, pro-luciferin dealkylation, luminescence, p450-cyp2c19; series mostly up to 57.1 µM; activity, negative = inhibition: at the top concentration.
Chain of Cytochrome P450 2C19 (Homo sapiens) (P33261 whole entry, looked up): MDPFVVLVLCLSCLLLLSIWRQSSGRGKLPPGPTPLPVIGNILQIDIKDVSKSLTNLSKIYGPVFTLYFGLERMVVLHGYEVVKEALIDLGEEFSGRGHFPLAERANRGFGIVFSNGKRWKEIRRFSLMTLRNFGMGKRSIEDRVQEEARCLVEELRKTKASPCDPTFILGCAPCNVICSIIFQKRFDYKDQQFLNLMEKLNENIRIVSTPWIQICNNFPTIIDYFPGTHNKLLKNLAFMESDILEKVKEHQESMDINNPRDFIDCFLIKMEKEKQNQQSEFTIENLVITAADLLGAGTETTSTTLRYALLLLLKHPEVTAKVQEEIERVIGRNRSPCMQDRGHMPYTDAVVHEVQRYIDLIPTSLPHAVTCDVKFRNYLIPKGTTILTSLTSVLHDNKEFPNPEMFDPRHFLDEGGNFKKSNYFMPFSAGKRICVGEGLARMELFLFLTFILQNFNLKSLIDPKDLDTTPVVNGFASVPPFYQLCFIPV
Take `O=C(O)c1ccccc1OP(=O)(O)O`: the activity, negative = inhibition was 12.1% [at 25.6 µM].
As for `COc1ccc(NC(=O)N2CCCC3(CCN(S(C)(=O)=O)CC3)C2)cc1`, the “activity, negative = inhibition” value is -3.07%.
For the molecule `c1ccc(Nc2nc(-c3cccnc3)nc3ccccc23)cc1`, the “activity, negative = inhibition” value was -24.3%.
Turning to `C[n+]1cc(-c2ccccc2)n2c1CCCCC2`, the “activity, negative = inhibition” value is -27%.
On the same count and under the same terms, for `O=C(O)c1ccc(C(=O)Nc2cccc3ccccc23)c(C(=O)O)c1` the value was 12.6% [at 11.4 µM].
Take `COc1ccc(C(O)c2nccn2Cc2ccccc2)cc1` (stereo not drawn): the AC50 was 5.01 µM (active).
As to `O=C(Cn1c(-c2cscn2)nc2ccccc21)Nc1cc(F)ccc1F`, the AC50 is 3.16 µM (active).
Consider `CCCn1c(/C=C/c2ccccc2)nc2ccccc21`, for which the AC50 was 7.94 µM (active).
Take `CC(C)c1ccc(/C=N/NC(=O)CN(c2cccc(Cl)c2Cl)S(C)(=O)=O)cc1`: the AC50 is 15.8 µM (active).
Regarding `O=C(Nc1ccc(F)cc1)c1cc(S(=O)(=O)N2CCCCC2)cs1`, the AC50 is 22.4 µM (active).
`CCC(C(=O)NC(C)(C)C)N(C(=O)Cn1nnc(-c2cccs2)n1)c1cnc2ccccc2c1` (stereo not drawn): the AC50 is 31.6 µM (active).
Regarding `CNCC[C@H](Oc1ccccc1OC)c1ccccc1`, the AC50 entry was “inactive”.
On to `CC(=O)c1cccc(NS(=O)(=O)c2ccc(N/C=C\C(=O)c3ccc(F)cc3)cc2)c1`, for which the AC50 was 5.62 µM (active).
On the same count and under the same terms, for `CCc1nc(SCC(=O)c2ccc(Cl)s2)c2oc3ccccc3c2n1` the value was 0.562 µM (active).
On to `CC(=O)N1CCC2(CC1)CCN(C(=O)Nc1cccc(F)c1)CC2`, for which the “activity, negative = inhibition” value is -4.74%.
On the same count and under the same terms, for `COc1cc(CC(=O)O)ccc1O` the value was 21.8%.
On the same count and under the same terms, for `CCn1c(CC(=O)Nc2ccc(C)cc2)nnc1SCC(=O)Nc1nc(C)cs1` the value was 1%.
As for `O=S(=O)(c1ccccc1)N1CCC2(CCN(C(c3ccccc3)c3ccccc3)CC2)CC1`, the “activity, negative = inhibition” value was 7.59%.
In the case of `COc1ccc(-c2cc(C(F)(F)F)nc(N3CCOCC3)n2)cc1OC`, the AC50 was 2.24 µM (active).
With `c1ccc([P+](CC[P+](c2ccccc2)(c2ccccc2)c2ccccc2)(c2ccccc2)c2ccccc2)cc1`, the activity, negative = inhibition was -40.8% [at 11.4 µM].
On the same count and under the same terms, the value for `CC(=O)c1[nH]c(C)c(C(C)=O)c1C` was -10.7%.
As to `COc1ccccc1-c1nc(N2CCN(C)CC2)c2ccccc2n1`, the “activity, negative = inhibition” value was 1.78%.
Take `CC12CCC(C(=O)O)(C/C1=N\O)C2(C)C` (stereo not drawn): the “activity, negative = inhibition” value was -19.9%.
Regarding `COc1ccccc1CN1CC[C@@]2(CCCN(C(=O)c3ccco3)C2)C1`, the “activity, negative = inhibition” value is -12.6%.
Same read-out and setting: the value for `O=C(c1cccc(F)c1)N1CCC2(CCCN(Cc3nccs3)C2)CC1` was 1.9%.
For `COc1ccc(NC(=O)CSc2nc3ccccc3c(=O)n2CCC(=O)N2CCCCC2)cc1`, the AC50 was 0.794 µM (active).
With `CCC(C)[C@H](NC(=O)NC1CCN(Cc2ccccc2)CC1)C(=O)OC` (stereo partly drawn), the “activity, negative = inhibition” value is -5.66%.
Turning to `COc1ccc(S(=O)(=O)N2CC3CCCN3c3ccc(C(F)(F)F)cc32)cc1` (stereo not drawn), the AC50 was 0.562 µM (active).
In the case of `ClC(Cl)(Cl)C(N1CCN(c2ccccc2)CC1)N1CCN(c2ccccc2)CC1`, the activity, negative = inhibition was 21% [at 11.4 µM].
Still for that read-out and setting: the value for `CC(C)(CCc1nc2ccccc2[nH]1)C(=O)O` was -0.413% [at 11.4 µM].
Regarding `CCCn1nc2cc(C(=O)NCc3ccccc3OC)ccc2c1OCC`, the AC50 is 20 µM (active).
Turning to `O=C(N/N=C/c1ccc2c(c1)OCO2)/C(=C/c1ccc2c(c1)OCO2)NC(=O)c1ccccc1`, the AC50 is 14.1 µM (active).
Same read-out and setting: the value for `COc1cccc(-c2nccc(-n3ccnc3)n2)c1` was 2.51 µM (active).
As to `CNc1cc(-c2c(C)noc2C)ncn1`, the “activity, negative = inhibition” value was -0.312%.
With `O=C(c1cccc(F)c1)N1CCC[C@@]2(CCN(Cc3nccs3)C2)C1`, the AC50 was 2.51 µM (active).
The same measure, in the same setting: the value for `Cc1cc(C)nc(NC(=O)/C=C/c2ccc(Cl)cc2Cl)c1` was 15.8 µM (active).
For the molecule `CC(=O)c1cnc2c(C(=O)O)cnn2c1C`, the “activity, negative = inhibition” value was -3.66%.
As for `COc1ccc(C(=O)c2ccc(OC)c(OC)c2)cc1OC`, the AC50 is 2.82 µM (active).
As to `COc1ccccc1N1CCN(Cc2cc(=O)n3ccsc3n2)CC1`, the AC50 is 17.8 µM (active).
As to `Cc1ccccc1Oc1ncnc2sccc12`, the AC50 was 3.55 µM (active).
In the case of `COc1ccc(C=O)cc1COc1ccc(C)cc1[N+](=O)[O-]`, the AC50 is 2.24 µM (active).
`CC1(C)SC(=S)N(NC(=O)Nc2ccccc2)C1N(O)C(=O)Nc1ccccc1` (stereo not drawn): the AC50 was 14.1 µM (active).
As for `COc1cccc(Cn2c(=O)c(-c3ccc(Cl)cc3)nc3cnc(N4CCN(C)CC4)nc32)c1`, the “activity, negative = inhibition” value was 61.1%.
For the molecule `CCN(C(=O)Cn1c(=O)oc2ccccc21)c1cccc(C(F)(F)F)c1`, the AC50 is 3.55 µM (active).
For `CC(C)(C)NC(=O)C(=O)N/N=C/c1ccc(Br)cc1`, the AC50 was 14.1 µM (active).
Consider `COc1ccc([C@@H](C)c2cc3c(cc2O)OCO3)cc1`, for which the AC50 is 0.1 µM (active).
Take `Cc1ccc(NC(=O)c2ccccc2C(=O)O)cc1C`: the activity, negative = inhibition is -34.4% [at 11.4 µM].
Same read-out and setting: for `COC(=O)/C=C\CCc1coc(/C=C\CNC(=O)OC)n1` the value was 31.7% [at 11.4 µM].
As to `C/C(N)=C(/C#N)C(=O)CSc1nnc(COc2cc(C)ccc2C)o1`, the AC50 is 3.55 µM (active).
The same measure, in the same setting: the value for `O=[N+]([O-])c1cc(F)c(N2CCOCC2)cc1N1CCCCC1` was 3.98 µM (active).
For the molecule `CCn1c(C)nc2cc(C(=O)NNS(=O)(=O)c3ccccc3F)ccc21`, the “activity, negative = inhibition” value was -12.6%.
For `O=C(O)c1cc(C(=O)C(=O)c2cc(C(=O)O)c(O)c3ccccc23)c2ccccc2c1O`, the activity, negative = inhibition was -29.3% [at 11.4 µM].
The same measure, in the same setting: the value for `N#Cc1ccccc1-c1ccc2ncnc(N3CCNCC3)c2c1` was -23.5%.
Still for that read-out and setting: the value for `CC(=O)Nc1nc(NC(C)=O)c2[nH]c(CO)nc2n1` was 4.22% [at 11.4 µM].
Same read-out and setting: the value for `O=C(O)/C=C/C(=O)Nc1ccccc1-c1ccccc1` was -18.3%.
As for `CCS(=O)(=O)N1CCC(C(=O)NCCN2CCN(Cc3ccccc3)CC2)CC1`, the “activity, negative = inhibition” value was -5.92%.
Same read-out and setting: the value for `COc1cc2c(cc1OC)C(C(=O)Nc1ccccn1)C(c1cccnc1)N(C)C2=O` (stereo not drawn) was -28.9%; that for `Cn1cccc1C(=O)N1CCC2(CC1)CCN(c1ccc(-c3ccccc3)cc1)CC2` was 9.67%.
On the same count and under the same terms, the value for `N#Cc1ccccc1-c1ccc2ncnc(NCCN3CCOCC3)c2c1` was -23.4%.
As for `COc1cccc2c1[C@@H]1CN(CCCCn3c(=O)[nH]c4c(sc5ncc(-c6ccccc6)nc54)c3=O)C[C@H]1CO2`, the AC50 entry was “inactive”.
For the molecule `C=CC[C@@H]1C=C[C@H](O/N=C(\C)CCN2CCCCc3nc(C)c(C)cc32)[C@H](CO)O1`, the activity, negative = inhibition was 21.2% [at 11.4 µM].
Regarding `COCC(C)NCc1cccc(C)c1` (stereo not drawn), the “activity, negative = inhibition” value was -18%.
On to `COc1ccc(/C=N/n2cnc3c([nH]c4ccc(Br)cc43)c2=O)cc1CN1CCOCC1`, for which the AC50 is 3.55 µM (active).
As for `COc1ccc(CC(NC(C)=O)C(=O)NC2CCN(C(=O)Nc3ccc(Cl)cc3)CC2)cc1OC` (stereo not drawn), the “activity, negative = inhibition” value was -29.6%.
`COC(=O)C(NS(=O)(=O)c1ccc(NC(C)=O)cc1)C(C)C` (stereo not drawn): the AC50 was 3.16 µM (active).
Still for that read-out and setting: for `O=C(OCC(=O)c1cccs1)c1cccc(C(=O)OCC(=O)c2cccs2)n1` the value was 17.8 µM (active).
Regarding `CC(C)CCNC(=O)C12CN(Cc3ccccc3)CC1C(c1cccc([N+](=O)[O-])c1)=NO2` (stereo not drawn), the AC50 was 3.55 µM (active).
In the case of `NNC(=O)CNc1cccc(Br)c1`, the activity, negative = inhibition was -2.2% [at 11.4 µM].
Same read-out and setting: the value for `CC(=O)OC[C@H]1O[C@@H](O/N=C(\C)CCN2CCc3nc(-c4ccccc4)c(-c4ccccc4)cc3C2)[C@H](OC(C)=O)[C@@H](OC(C)=O)[C@H]1OC(C)=O` was 6.61% [at 11.4 µM].
As to `C/C(CCN1CCCCc2nc(C)c(C)cc21)=N\OC[C@@H](O)COCc1ccco1`, the “activity, negative = inhibition” value is 11% [at 11.4 µM].
Regarding `C/C(CCC(=O)OC[C@@H]1O[C@H](C#Cc2ccccc2)C=C[C@@H]1Oc1ccc(C)cc1)=N/OC[C@@H](O)COCc1ccco1`, the “activity, negative = inhibition” value was -32.2% [at 11.4 µM].
Regarding `Cc1ccc(S(=O)(=O)N(CC(=O)N/N=C/c2ccc(F)cc2)c2cccc3cccnc23)cc1`, the AC50 is 1.12 µM (active).
`CCCCN1C(=O)CC(Sc2ccccc2C(=O)O)C1=O` (stereo not drawn): the “activity, negative = inhibition” value is -28.3%.
Turning to `COc1ccccc1NC(=O)CN1CCN(c2ccccc2F)CC1`, the AC50 is 2.51 µM (active).
Turning to `CCCCCCCCCCCCC(=O)N1CCCC[C@H]1CNC(=O)[C@@H](N)CCCCN`, the AC50 was 7.94 µM (active).
For the molecule `c1cncc(CNc2cc(-c3ccoc3)ncn2)c1`, the “activity, negative = inhibition” value is -30.3%.
For `Cc1ccc(C(=O)C(OC(=O)CN2C(=O)c3ccccc3C2=O)c2ccccc2)cc1` (stereo not drawn), the AC50 was 3.55 µM (active).
In the case of `COc1ccc2sc3ccccc3c(=O)c2c1OC`, the AC50 (in general, the concentration at which the activity in the assay is half-maximal) is 25.1 µM (active).
For `COc1ccccc1-c1nnc(NC(C)=O)s1`, the “activity, negative = inhibition” value is -11%.
As for `C=CCNC(=S)N1CCN(c2ncc3c(=O)c(C(=O)O)cn(CC)c3n2)CC1`, the “activity, negative = inhibition” value is -24.5%.
Still for that read-out and setting: for `CC1=C(C(=O)NCCN2CCN(C)CC2)C2(CCC(C)CC2)OC1=O` (stereo not drawn) the value was -19.5%.
In the case of `O=C(O)c1cc(=O)c2ccc(Cl)cc2[nH]1`, the “activity, negative = inhibition” value was 14.6%.
For `Cn1ncc(C#N)c1NC(=O)C1CC(c2ccc(Cl)cc2)=NO1` (stereo not drawn), the AC50 is 0.316 µM (active).
`Cc1ccc([C@@H](O)c2cnc(C)n2Cc2ccccc2)cc1`: the AC50 was 1.26 µM (active).
Same read-out and setting: the value for `COc1cccc(-c2cc(NCc3ccccc3)ncn2)c1` was 7.94 µM (active); that for `O=C(Nc1ccccc1C(=O)NCC1CCCO1)c1ccc(Cl)cc1Cl` (stereo not drawn) was 14.1 µM (active).
Same read-out and setting: for `Cn1cccc1C(=O)N1CCC2(CC1)CCN(c1ccccn1)CC2` the value was “inactive”.
Consider `Cc1cccc(N(C)C(=S)Oc2ccc3ccccc3c2)c1`, for which the AC50 is 0.1 µM (active).
Regarding `C/C(=N/S(=O)(=O)c1ccc(Cl)c(Cl)c1)OCC(C)(C)C`, the “activity, negative = inhibition” value was 58.8% [at 11.4 µM].
On the same count and under the same terms, the value for `CCOc1ccccc1/C=C(\C#N)C(N)=O` was -18.7% [at 11.4 µM].
With `COCC(=O)N1CCC2(CC1)CN(c1ccccn1)C2`, the “activity, negative = inhibition” value was 25.7%.
On to `N#Cc1cccc(NC(=O)N2CCCC3(CCN(C(=O)c4cnccn4)CC3)C2)c1`, for which the “activity, negative = inhibition” value is -28%.
As to `COCC(=O)N1CCC[C@@]2(CCN(Cc3nccs3)C2)C1`, the “activity, negative = inhibition” value was -3.18%.
Same read-out and setting: the value for `O=C(c1ccc(F)cc1)C1CCN(CCn2c(=S)[nH]c3ccccc3c2=O)CC1` was 9.05%; that for `O=c1c(-c2cccs2)nc2cnc(Nc3ccccc3)nc2n1C[C@H]1CCCO1` was -17.3%; that for `Cc1nn2c(NCC(C)C)c3c(nc2c1-c1ccccc1)CCC3` was -28%.
On to `CCOC(=O)c1ccc(NC(=O)C2(c3ccc(OC)cc3)CCOCC2)cc1`, for which the AC50 is 2.24 µM (active).
With `CN(C)CCNc1oc(COc2ccc(Cl)cc2Cl)nc1C#N`, the “activity, negative = inhibition” value was 0.262%.

The values above are taken from PubChem BioAssay AID1851 (National Center for Advancing Translational Sciences (NCATS), 2009).
